MCF10A rerep = DNA re-replication induction in MCF 10a cells. MCF 10A DNA re-replication, Hoechst nuclear intensity, 48 h. Potency, µM (highest dose often 46.1 µM), for the others: at the top dose activity, positive = re-replication, most hits filed as activators. 350,000 compounds, 2.9% hits. AID 624296; also: % of control where 0% means no effect; nearly all actives have a fitted effect of over 50% in size
KB-V1 MDR tox = KB-V1 MDR subline cytotoxicity; KB-V1 MDR cells viability, CellTiter-Glo, 72 h; Potency, µM (titrated, usually from 46.1 µM), usual class: cytotoxic; 400,000 compounds, 3.4% hits; also: % is scaled to controls: 0 for no effect and ±100 for the full control effect; nearly all actives have a fitted effect of over 60% in size
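Readout: CellTiter-Glo luminescence, 10 min after addition. Cells: KB-V1 MDR subline, 72 h at 37 degrees C with compound. Analysis: corrected, normalized data fitted to concentration-effect curves.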
KB-3-1 tox = kills parental KB-3-1 adenocarcinoma cells. KB-3-1 viability, CellTiter-Glo ATP luminescence, 72 h. Potency, µM (highest dose often 46.1 µM), most hits filed as cytotoxic. 400,000 compounds, 1.4% hits; also: % is scaled to controls: 0 for no effect and ±100 for the full control effect; nearly all actives have a fitted effect of over 60% in size
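Cells are dispensed, compounds pinned in, plates held at 37 °C for 72 h, then CellTiter-Glo is added and luminescence read after 10 minutes. Cell line: parental KB-3-1 in phenol-red-free DMEM, 10% FBS.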
PTAP TSG101 blk = blocks PTAP/TSG101 interaction to inhibit HIV-1 budding. 340,000 tested, under 10 active. Potency, µM (titrated, usually from 115 µM), inactives show at the highest dose activity change, negative = inhibition, hits mostly inhibitors. Q99816. AID 493005. Fluorescence polarization, FITC-PTAP peptide / Tsg101 binding; active = well fitted inhibition curve with a large enough effect in the main read-out, with a control signal flat, not every such curve was filed as active; inconclusive = small, poorly fitted or top-dose-only effect, or effect the other way, or a change in a side signal; inactive = no such curve, though single readings can be large or run the other way; also: % of control where 0% means no effect
Target sequence (Q99816 whole entry, looked up): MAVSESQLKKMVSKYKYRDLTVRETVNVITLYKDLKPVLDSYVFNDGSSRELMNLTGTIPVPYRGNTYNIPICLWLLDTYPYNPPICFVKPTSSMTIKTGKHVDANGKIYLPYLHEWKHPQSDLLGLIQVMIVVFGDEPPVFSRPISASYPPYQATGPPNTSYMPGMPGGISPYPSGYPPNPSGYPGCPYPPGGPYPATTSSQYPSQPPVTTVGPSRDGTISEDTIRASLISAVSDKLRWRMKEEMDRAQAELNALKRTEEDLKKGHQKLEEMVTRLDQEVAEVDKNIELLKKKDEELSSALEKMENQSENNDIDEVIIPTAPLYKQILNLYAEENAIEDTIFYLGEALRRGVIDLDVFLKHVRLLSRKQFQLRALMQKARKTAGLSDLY
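FP read-out: FITC-PTAP peptide, 50 nM final, binding Tsg101 binding domain, 10 uM final; 20 min, r.t.; 10 mM HEPES pH 7.5, 0.15 M NaCl, 0.01% Tween 20, 3 mM EDTA, 0.1 mM TCEP.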
SW480 rereplic = inducers of DNA re-replication in SW480 colon cancer cells. SW480 DNA re-replication, Hoechst DNA content imaging, 48 h. AID 624297. 340,000 compounds, 1.8% hits. Potency, µM (highest dose often 46.1 µM), for the others: top-dose re-replication activation, hits mostly activators; also: % of control where 0% means no effect; nearly all actives have a fitted effect of over 55% in size
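Per well, 250 cells were exposed to pinned compound for 48 hr. Nuclear DNA was visualised with Hoechst (40 min, 37 C) and total object intensity recorded by fluorescence scanning.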
PINK1 modulator = PINK1 expression modulation; PINK1 immunofluorescence, high-content cytometry, 24 h; Potency, µM (titrated, usually from 76.6 µM), inactives show at the top dose activation (PINK1 increase), most hits filed as activators; 410,000 compounds, 0.2% hits; AID 624263; active = well fitted activation curve with a large enough effect; inconclusive = small, poorly fitted or top-dose-only effect; cell line not stated here; also: % of control where 0% means no effect; nearly all actives have a fitted effect of over 65% in size
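Decision-based qHTS: stable cells, 24 h exposure to five compound concentrations, CCCP as control. Fixed cells stained for PINK1 plus nuclear, mitochondrial and cell markers, cytometer read.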
Starred values were filed as active, the others as inactive; i = inactive; ? = inconclusive; · = no result shown; [ ] = remark or other dose. Sampled rows, rich in hits. Any-hit rate of the full collection: about 6.8%. Unless noted, calls follow the shape of the dose curve; as a rule, active = well fitted curve in the direction sought with a large enough effect; inconclusive = small, poorly fitted or top-dose-only effect, or another doubt; inactive = no such curve, though single readings can be large; an effect the other way counts as inactive or inconclusive. Potency is read from the fitted curve at half-maximal effect.

SMILES	MCF10A rerep	KB-V1 MDR tox	KB-3-1 tox	PTAP TSG101 blk	SW480 rereplic	PINK1 modulator
O=C(Cn1c(=O)n(-c2ccccc2Cl)c(=O)c2sc3ccccc3c21)NC1CCCC1	·	i	i	·	·	4%
Cc1ccc(C(=O)N2CCN(c3cccc(Cl)c3)CC2)cc1C	18µM*	?	?	0%	12µM*	5%[38.3 µM]
COc1ccc(Cn2ccc3nc(C)c(C(=O)N4CCN(c5ccc(OC)cc5)CC4)cc3c2=O)cc1	·	i	i	·	·	0%
N#CCc1ccc(OCCCN2CCC(C(O)(c3ccccc3)c3ccccc3)CC2)cc1	·	18µM*	?	·	·	0%
S=C(Nc1ccc(Cl)c(Cl)c1)NC1CCN(Cc2ccccc2)CC1	?	?	?	-6%	?	27%
O=C(NNS(=O)(=O)c1ccccc1[N+](=O)[O-])c1cccc(Cl)c1	1%	i	i	-12%	0.52µM*	2%
O=C(Nc1ccc(C(F)(F)F)cc1Cl)c1ccc(Cn2cc(Br)cn2)o1	13µM*	i	i	-3%	-2%	-5%[38.3 µM]
Cc1ccc(OCc2cc(C(=O)N3CCN(C4CCCCC4)CC3)no2)cc1C	12µM*	i	i	-1%	-9%	7%
CCCn1nnc(NC(=O)C(c2ccccc2)c2ccccc2)n1	-1%	18µM*	i	-8%	1%	6%
C=CC(C1=CC(=O)C(OC)=C(OC)C1=O)c1ccccc1 (stereo not given)	·	·	·	·	·	9%
Cc1cc(/C=C(/C#N)C(=O)Nc2ccccc2)c(C)n1-c1cccnc1	22%	i	i	-5%	1%[9.22 µM]	-1%
COc1ccc(-c2nc(N3CCCC3)[nH]c(=O)c2C#N)cc1	?	i	?	0%	-9%	-1%
COc1ccccc1C1CN(CC(=O)N2CCC(N3CCOCC3)CC2)Cc2ccccc2O1 (stereo not given)	·	·	·	·	·	-1%
COc1ccc(-c2nc(SCC(=O)Nc3cccc(C(C)=O)c3)n[nH]2)cc1	·	·	·	·	·	0%
COc1ccccc1CCNS(=O)(=O)CCNC(=O)c1ccccc1	2%	16µM*	i	-3%	0%	4%
CCC(=O)Oc1ccc2c(=O)c(-c3ccc4ccccc4n3)c(CC)oc2c1C	-7%	13µM*	i	-4%	-5%	0%
CC(C)OC(=O)NC(C)(C)COC(=O)Nc1cccc(Cl)c1	1%	9.2µM*	?	-5%	-7%	2%[38.3 µM]
Cc1ccc2nc(N(CCCN(C)C)C(=O)CCc3ccccc3)sc2c1	12%	i	i	2%	?	-4%
CCOC(=O)Cn1c(=O)n(C2CCCCC2)c2nc(-c3ccc(CC)cc3)nc(C(N)=O)c21	·	i	8.2µM*	·	·	-1%
O=C(CSc1ccc(-c2cccnc2)nn1)Nc1ccc(F)c(F)c1	16%	9.2µM*	i	-2%	0%	6%
O=C(/C=C/c1ccccc1Cl)c1ccc[nH]1	?	i	?	0%	4.6µM*	-2%
CC(=O)OCC(=O)[C@@]1(O)CCC2C3CC(C)C4=CC(=O)C=CC4(C)C3C(O)CC21C (stereo not given in full)	·	·	·	·	·	2%
CCCOc1ccc(-c2nn(-c3ccccc3)cc2/C=C2\SC(N)=NC2=O)cc1	4.6µM*	i	i	0%	?	1%
COc1cccc(OC)c1C(=O)N1CCN(Cc2ccccc2C(F)(F)F)CC1	0%	i	i	0%	1%	2%
Cc1ccc(CC(=O)NCc2ccc(F)cc2)cc1	?	?	?	0%	18µM*	2%
SMILES	MCF10A rerep	KB-V1 MDR tox	KB-3-1 tox	PTAP TSG101 blk	SW480 rereplic	PINK1 modulator
CCOc1ccc(Nc2cc(C)nc3nncn23)cc1	·	·	·	·	·	-1%
Cc1nc2cc(-c3sccc3-n3cccc3)nn2c(C)c1C	?	16µM*	i	-5%	-6%	9%
C=CCN(c1ccccc1)S(=O)(=O)c1cccc(C(=O)N2CC(C)CC(C)C2)c1 (stereo not given)	10µM*	7.3µM*	?	5%	?	5%
Cc1cc(=O)oc2cc(OCC(=O)N3CCOCC3)c(Cl)cc12	-6%	9.2µM*	i	3%	3%	-2%
Clc1cccc(CNCCCSc2nnnn2-c2ccccc2)c1	·	i	i	·	·	1%
O=C(c1ccccc1)C(CN1CCCCC1)c1ccccc1 (stereo not given)	4.1µM*	15µM*	5.8µM*	-4%	1.5µM*	-2%
COc1ccc(NC2CCCN(C(=O)COc3ccc(Cl)cc3C)C2)cc1OC (stereo not given)	5%	7.3µM*	i	-1%	0%	4%
COc1ccccc1C(=O)NC(CCSC)C(=O)NCC(c1ccco1)N(C)C (stereo not given)	0%	18µM*	i	-4%	4%	3%
O=C(Cc1ccc2c(c1)OCO2)NN=Cc1ccc([N+](=O)[O-])o1	?	23µM*	i	-3%	18µM*	?
CCn1c(SCC(=O)N2CCN(c3ccccc3)CC2)nc2c([nH]c3ccccc32)c1=O	-18%	i	?	-2%	-11%	2%
N#C/C(=C/c1ccc(-c2ccc(S(N)(=O)=O)cc2)o1)c1nc2ccccc2s1	3.7µM*	i	i	?	10µM*	9%
CCOC(=O)c1ccccc1NC(=O)N(Cc1ccc(C)cc1)Cc1cccn1-c1nnc(N2CCCC2=O)s1	·	·	·	·	·	2%
Cc1cc(C)cc(OCC(=O)N(Cc2cccs2)C2CCS(=O)(=O)C2)c1 (stereo not given)	1%	8.2µM*	i	-7%	0%	12%[38.3 µM]
CCc1cccc(C)c1NC(=O)COCc1cc(-c2ccc3c(c2)OCO3)on1	·	i	?	·	·	-1%
Cc1ccc(-c2nc3n(n2)Cc2ccccc2-3)cc1	?	?	i	-2%	-7%	4%
COc1ccc2cc(-c3cc(C(=O)O)c4ccccc4n3)ccc2c1	25%	i	15µM*	-8%	-4%	-2%
c1cncc(-c2cncnc2-n2ccnc2)c1	·	·	·	·	·	0%
CCc1ccc(NC(=O)c2ccc(F)c(S(=O)(=O)N(C)C3CCCCC3)c2)cc1	·	·	·	·	·	3%
Cc1cccn2c(=O)c3cc(C(=O)NCc4ccco4)c(=N)n(C(C)C)c3nc12	15%	?	i	-4%	?	-1%

High-throughput results as filed in PubChem.
